Laboratory results taken from the supplement of paper PMC6555819.

Experiments:
Assay in all cases: PBM binding z-score (relative to random genomic background probes); higher = stronger binding; sequences stand for … in GC…GCGATTGACAGCGTAGAATGAAGG
[1] = tested on: FXR:RXRa (NR concentration 270 nM, RXRa partner concentration 90 nM)
How it was run: (§1)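 Scanned fluorescence from custom Agilent 4×180K protein-binding microarrays was regression-normalized. Binding z-scores use random background probes as reference. Ligand-free nuclear receptor dimers were incubated on the arrays for 1 h and detected with antibodies against each partner (one per run).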

[2] = tested on: LXRa:RXRa (NR concentration 270 nM, RXRa partner concentration 90 nM)
How it was run: as §1

[3] = tested on: LXRa homodimer (NR concentration 270 nM)
How it was run: as §1

[4] = tested on: LXRb:RXRa (NR concentration 270 nM, RXRa partner concentration 90 nM)
How it was run: as §1

[5] = tested on: LXRb homodimer (NR concentration 270 nM)
How it was run: as §1

[6] = tested on: PPARa:RXRa (NR concentration 270 nM, RXRa partner concentration 90 nM)
How it was run: as §1

[7] = tested on: PPARg:RXRa (NR concentration 180 nM, RXRa partner concentration 90 nM)
How it was run: as §1

[8] = tested on: PPARg:RXRa 270nM:90nM, anti-RXR (NR concentration 270 nM, RXRa partner concentration 90 nM)
How it was run: as §1

[9] = tested on: PPARg:RXRa 30nM:10nM, anti-RXR (NR concentration 30 nM, RXRa partner concentration 10 nM)
How it was run: as §1

[10] = tested on: PPARg:RXRa 90nM:30nM, anti-RXR (NR concentration 90 nM, RXRa partner concentration 30 nM)
How it was run: as §1

[11] = tested on: PPARg:RXRa DBDmut IVT, anti-RXR (DBD mutation: RXRa K156A/R161A, NR concentration 270 nM, RXRa partner concentration 90 nM)
How it was run: as §1

[12] = tested on: PPARg:RXRa IVT, anti-PPARg (NR concentration 270 nM, RXRa partner concentration 90 nM)
How it was run: as §1

[13] = tested on: PPARg DBDmut:RXRa IVT, anti-PPARg (DBD mutation: PPARg1 K132A/R137A, NR concentration 270 nM, RXRa partner concentration 90 nM)
How it was run: as §1

[14] = tested on: PPARg DBDmut IVT, anti-PPARg (DBD mutation: PPARg1 K132A/R137A, NR concentration 270 nM)
How it was run: as §1

[15] = tested on: PPARg homodimer (NR concentration 180 nM)
How it was run: as §1

[16] = tested on: PXR:RXRa (NR concentration 270 nM, RXRa partner concentration 90 nM)
How it was run: as §1

[17] = tested on: PXR homodimer (NR concentration 270 nM)
How it was run: as §1

[18] = tested on: RARa:RXR (NR concentration 270 nM, RXRa partner concentration 90 nM)
How it was run: as §1

[19] = tested on: RARa homodimer (NR concentration 270 nM)
How it was run: as §1

[20] = tested on: RARb:RXRa (NR concentration 270 nM, RXRa partner concentration 90 nM)
How it was run: as §1

Row | Sequence | PBM binding z-score [1] | PBM binding z-score [2] | PBM binding z-score [3] | PBM binding z-score [4] | PBM binding z-score [5] | PBM binding z-score [6] | PBM binding z-score [7] | PBM binding z-score [8] | PBM binding z-score [9] | PBM binding z-score [10] | PBM binding z-score [11] | PBM binding z-score [12] | PBM binding z-score [13] | PBM binding z-score [14] | PBM binding z-score [15] | PBM binding z-score [16] | PBM binding z-score [17] | PBM binding z-score [18] | PBM binding z-score [19] | PBM binding z-score [20]
1 | GTACCAAGGTGAATAGGTCTTTGATGAGTAGGCG | 0.444 | 0.341 | -0.168 | 0.148 | -0.363 | 1.23 | 0.96 | 1.11 | 0.335 | 0.823 | 2.18 | 2.5 | 0.818 | 0.145 | 0.986 | 0.0831 | 0.119 | 0.721 | 0.436 | 1.36
2 | ATCTCTAGGTAACCAAGTTCAGTGTATGCCGAAC | 0.4 | 0.852 | 0.996 | 0.524 | 0.803 | 1.06 | 0.577 | 0.99 | 0.331 | 0.721 | 3.75 | 3.04 | 0.877 | 1.39 | 0.882 | 1.9 | 1.95 | 0.828 | 1.09 | 1.08
3 | TAGCCTAGGACAGATCGGGCCAGTATACGCTATA | -1.33 | -1.15 | -0.706 | -1.34 | -0.794 | -1.96 | 0.367 | -0.842 | -0.355 | -0.623 | -0.993 | -0.151 | -0.673 | 0.0562 | -1.15 | -0.732 | -0.768 | -0.695 | -1.42 | -0.928
4 | TGCATGAGGTTATAAGATCAGGGAACGTTGCAAA | 1.67 | 1.59 | -0.113 | 0.956 | 0.14 | 2.37 | 0.778 | 1.2 | 0.448 | 0.789 | -0.354 | 0.643 | 0.656 | 0.178 | 0.466 | 0.667 | -0.0693 | 1.48 | 0.252 | 1.4
5 | GCAGACAAGTGAAACGCAGGTAACTCAGGGTGGC | -0.375 | -0.79 | -0.665 | -0.901 | -1.26 | -0.28 | 0.44 | -0.661 | -0.558 | -0.468 | -0.601 | -0.398 | -0.525 | -1.2 | -0.82 | -0.683 | -0.723 | -0.207 | -0.732 | -1.75
6 | GATACAGGGTCAGCAAGAGGCCAGAGTATGGAAA | 4.96 | 3.07 | -0.295 | 2.49 | -0.626 | 4.8 | 3.55 | 3.6 | 1.29 | 2.37 | 0.915 | 2.6 | -0.173 | -0.37 | 1.98 | 3.23 | 0.0143 | 4.07 | 0.301 | 4.18
7 | CAAACTAGGTCCCAGAGGTCAAAGTCCGTGCGTA | 4.91 | 5.18 | 5.61 | 5.18 | 1.42 | 4.98 | 4.51 | 4.75 | 2.13 | 4.08 | 4.19 | 4.68 | 1.03 | 0.477 | 2.64 | 5.55 | 2.66 | 5.68 | 1.33 | 3.8
8 | ATACCAAGGTGATCGTTAGGTCGTTGATACTAAC | 1.05 | 0.551 | 0.24 | 0.374 | -0.0967 | 0.452 | 0.242 | 0.192 | -0.144 | -0.131 | 0.451 | 1.04 | 0.332 | 1.27 | 0.52 | 0.494 | 0.467 | 1.25 | 0.0968 | 0.816
9 | CCTGCTAGGTCAATGGTTAGCTAAAGCAGCTCGC | 2.78 | 1.76 | -0.418 | 1.44 | -0.3 | 2.63 | 3.33 | 3.77 | 1.16 | 3.2 | 4.4 | 3.57 | -0.722 | -1.05 | 0.942 | 0.745 | -0.456 | 1.29 | -0.0432 | 3.74
10 | CCTACTGGGCCATTCAGAGGTCATGGATCATATG | 2.57 | 4.16 | 5.17 | 3.61 | -0.202 | 4.54 | 2.64 | 3.6 | 1.23 | 3.29 | 4.14 | 4.64 | 0.856 | 0.389 | 2.93 | 4.92 | 0.765 | 5.46 | 0.962 | 3.19
11 | AGTCAAAGTTCACTCGGTAACGTAAGATTCAGCT | 5.02 | 5.41 | 3.18 | 3.38 | 1.27 | 4.24 | 5.6 | 5.93 | 2.54 | 4.94 | 0.841 | 2.9 | 1.02 | 1.36 | 2.4 | 4.21 | 2.5 | 3.1 | 1 | 4.76
12 | ATCGAAAGGTCGAAGGTGGGTATACCCACCCGAA | 4.08 | 3.18 | 0.0928 | 2.34 | 0.437 | 4.28 | 3.74 | 3.99 | 1.28 | 2.77 | -0.494 | 1.52 | 0.29 | 0.264 | 1.05 | 2.11 | -0.101 | 3.05 | -0.341 | 3.51
13 | AACACAGGGTCACTAGGCCAGAGTAGGTACGAAT | 6.27 | 4.48 | 0.354 | 3.63 | 0.661 | 5.75 | 7.72 | 6.51 | 2.84 | 5.42 | 3.35 | 5.16 | 3.43 | 0.694 | 5.13 | 3.16 | 0.347 | 4.14 | 0.685 | 4.19
14 | CCAGACAGGAGAAAGGTAACTCAGTCTGGTACGC | -0.00582 | -0.0922 | -0.373 | -0.0883 | -0.51 | 0.347 | 0.817 | 1.46 | 0.169 | 0.958 | 0.0518 | -0.161 | -0.761 | -0.621 | 0.229 | -0.00799 | 0.153 | 0.168 | 0.262 | 0.234
15 | ATCTCTAGGTAAAATTCAGTGAAAGATCGATAGA | 0.583 | 0.493 | 0.422 | 0.121 | 0.916 | 0.171 | 0.606 | 0.699 | 0.552 | 0.917 | 1.48 | 1.53 | 0.966 | 1.25 | 1.04 | -0.0781 | 0.481 | -0.157 | 1.26 | 0.336
